# Assay results taken from PubChem BioAssay AID463173 (ICCB-Longwood Screening Facility, Harvard Medical School, 2010).
# Among all 52,000 compounds or so, about 1,700 (3.3%) were called active. The list comes from a sample in which actives are over-represented; it also holds similar structures and randomly drawn compounds. Values without a mark were called inactive. Cut-off read from the data, not from the text of the source: active = survival mostly below about 52% (no sharp cut-off); inactive = mostly above about 56%.
# Tested on: Wild type
# Test: growth inhibition of S. aureus wild type versus tarO mutant, primary screen, teichoic acid synthesis inhibitors, RN4220, OD600 (AID 463173)
# Details: S. aureus RN4220 wild type/DeltatarO growth, OD600, 18 h, active compounds read low, screened at 18.75 µg/mL (by protocol)
row,SMILES,survival
1,Cc1ccc(C(=O)CSc2nnc(-c3ccccc3)n2-c2ccccc2)cc1,79%
2,CCc1ccc(-n2c(=O)c3cccnc3n2CC(=O)Nc2cc(OC)ccc2OC)cc1,74%
3,Cc1cccc(N2CCN(C(=O)c3cc(S(=O)(=O)N4CCC(C)CC4)cn3C)CC2)c1C,49%
4,Cc1cccc(-c2nc(CN3CCCC(C(=O)NCc4ccc(Cl)cc4)C3)c(C)o2)c1 (stereo not drawn),2% (active)
5,O=C(Cc1ccc(F)cc1)NCCc1csc(-c2cccc(F)c2)n1,69%
6,CCCS(=O)(=O)NCCc1sc2nc(-c3ccc(F)cc3)nn2c1C,60%
7,Cn1cnnc1SCC(=O)Nc1ccc(C#N)cc1,71%
8,COc1ccc(C2C=C(c3ccc(Br)cc3)Nc3nnnn32)c(OC)c1 (stereo not drawn),66%
9,CCOc1ccc(Nc2c(S(=O)(=O)c3ccc(Cl)cc3)cnc3ccc(OCC)cc23)cc1,79%
10,Cc1ccc(OCC(=O)N(Cc2ccc(N(C)C)cc2)CC2CCCO2)cc1C (stereo not drawn),82%
11,CCOc1cccc(CC(=O)N2CCc3c([nH]c4ccccc34)C2c2ccc(C)cc2)c1OCC (stereo not drawn),83%
12,CCc1ccccc1N1CC(c2nc3ccccc3n2CCCCOc2ccccc2)CC1=O (stereo not drawn),19% (active)
13,COc1ccc(-c2nnc(SCC#N)o2)cc1,106%
14,COc1cccc(Cn2c(=O)cc(C)c3c(C)nn(C)c32)c1,85%
15,Cc1nn(C)c(C)c1CCNC(=O)Nc1ccccc1C(F)(F)F,1% (active)
16,Cc1cc2c(cc1NS(=O)(=O)c1ccc(Br)cc1)n(C)c(=O)c(=O)n2C,129%
17,Cc1ccccc1C(=O)Nc1sc2c(c1C(=O)N1CCCCC1)CCC(C(C)(C)C)C2 (stereo not drawn),1% (active)
18,CN(C)c1ccc(CNC(=O)CN2C(=O)CCn3nc(-c4cn(C)c5ccccc45)cc32)cc1,53%
19,C=CCn1c(SC(C)C)nc2sc3c(c2c1=O)CCCC3,108%
20,COc1ccc2[nH]c(=O)c(CN(CCCN3CCOCC3)C(=O)Nc3ccccc3)cc2c1,102%
21,CCc1ccccc1NC(=O)COC(=O)c1cn(CC)c2nc(C)ccc2c1=O,83%
22,Cc1cc(C)cc(Nc2cc(C(=O)NCCCN(C)C3CCCCC3)c3ccccc3n2)c1,26% (active)
23,Cc1cccc(OCCCn2c(CCNC(=O)C3CCCCC3)nc3ccccc32)c1,34%
24,Cc1ccccc1NC(=O)c1c(NC(=O)Cc2ccccc2)sc2c1CCC2,48%

row,SMILES,survival
1,COc1ccc(NC(=O)CN2C(=O)c3cccnc3Sc3ccccc32)cc1OC,81%
2,COc1cc(-c2nc(SCC(=O)Nc3ccc(C)cc3)c(-c3ccc(F)cc3)[nH]2)cc(OC)c1OC,106%
3,CCOC(=O)c1c(C)oc2ncnc(N3CCN(c4ccccc4)CC3)c12,68%
4,Cc1ccc2nc(N3CCC(C(=O)N4CCN(c5cccc(Cl)c5)CC4)CC3)[nH]c2c1,74%
5,Cn1c(Cc2cccs2)nnc1SCC(=O)N1CCCc2ccccc21,109%
6,Cc1ccc(CCNC(=O)Cn2ncc3c([nH]c4ccc(C)cc43)c2=O)cc1,131%
7,CCOC(=O)c1c(S(=O)(=O)N2CCC(C(=O)Nc3ccc(OCC)cc3)CC2)c(C)n(C)c1C,125%
8,Cn1c(=O)c(=O)n(C)c2cc(NC(=O)c3cccc(F)c3)c(Cl)cc21,71%
9,CCc1ccc(NC(=O)CC(NCc2cccnc2)C(=O)O)cc1 (stereo not drawn),74%
10,CCCCOc1ccc(C2(C(=O)O)CCCC2)cc1,105%
11,Cc1cc(C)c(NC(=O)Cn2nnc(-c3nc(-c4ccncc4)no3)c2N)c(C)c1,71%
12,CCOC(=O)c1c(C(=O)CSc2ncc(-c3ccc(F)cc3)n2Cc2ccco2)sc2c1CCCC2,116%
13,Cc1cc(Cl)ccc1NC(=O)CN1C(=O)CSc2ccc(S(=O)(=O)N(C)C)cc21,68%
14,COc1ccc(CNC(=O)C(=O)Nc2ccc(OC)cc2OC)cc1,80%
15,O=C(Cn1c2ncccc2c(=O)n1-c1ccccc1)NCc1ccccc1,80%
16,COc1ccc(Cn2c(SCC(=O)N3CCN(c4ccc(F)cc4)CC3)nc3ccccc32)cc1,45%
17,CCOc1ccc(-n2c(=O)c3c(C)c(C)sc3n(Cc3ccc(C(C)(C)C)cc3)c2=O)cc1,19% (active)
18,Cc1ccc2[nH]c(=O)c3cc(C(=O)N(CCCOC(C)C)Cc4ccco4)sc3c2c1,71%
19,CCCN(C(=O)c1sc2nc3n(c(=O)c2c1C)CCCC3)c1ccccc1C,80%
20,Cc1ccc(S(=O)(=O)c2c(O)cc(C)c(NS(=O)(=O)c3ccc(Cl)cc3)c2C)cc1,105%
21,CCCn1c(SCC(=O)c2ccc3c(c2)OCCO3)nnc1-c1ccco1,100%
22,COc1cccc(NC(=O)c2nnn(Cc3cccc(C(F)(F)F)c3)c2N)c1,87%
23,CCN(CC)C(=O)CSc1nnc(COc2ccc(Br)cc2)o1,102%
24,COc1nc(C)ccc1-c1noc(-c2ccccc2)n1,100%

row,SMILES,survival
1,CCn1c(=O)cc(SCC(=O)NCc2ccc(F)cc2Cl)c2ccccc21,91%
2,Cc1cccc(N2CC(c3nc4ccccc4n3CCC3CCCCC3)CC2=O)c1 (stereo not drawn),44%
3,Cc1c(Cl)cccc1NC(=O)C(CCS(C)(=O)=O)N1Cc2ccccc2C1=O (stereo not drawn),74%
4,COc1ccccc1OCCn1c(NC(=O)c2ccccc2Cl)nc2ccccc21,-10% (active)
5,COC(=O)c1ccccc1NC(=O)c1ccc(COc2ccccc2Cl)o1,68%
6,COC(=O)c1cc2occc2n1Cc1cccc(C)c1,-1% (active)
7,Cc1cc(C)cc(NC(=O)c2ccc3c(c2)nnn3C2CCCC2)c1,121%
8,Cc1cc(OCC(O)CN2CCN(c3cccc(Cl)c3)CC2)ccc1Cl (stereo not drawn),0% (active)
9,Cc1ccc(S(=O)(=O)NCC(c2ccc(N(C)C)cc2)N2CCc3ccccc32)cc1C (stereo not drawn),129%
10,Cc1ccccc1CN1CCc2nc(N3CCN(c4ccccn4)CC3)ncc2C1,71%
11,CCN(Cc1ccccc1)Cc1c(O)ccc2c(=O)c(-c3ccccc3Cl)coc12,73%
12,Cc1ccc(N2CCN(c3nc4ccc(C(=O)c5ccccc5)cc4n4cnnc34)CC2)c(C)c1,72%
13,CCOc1ccc(C2Nc3c(C)cccc3-c3cc(C)nn32)cc1 (stereo not drawn),-14% (active)
14,CCn1c(=NC(=O)c2ccc(S(=O)(=O)N3CCCCC3)cc2)sc2cccc(OC)c21,68%
15,CCN(Cc1ccccc1)S(=O)(=O)c1ccc(F)c(C(=O)Nc2ccc(C(C)C)cc2)c1,95%
16,COC(=O)c1c(NC(=O)CCCOc2ccccc2)sc2c1CCC(C)C2 (stereo not drawn),20%
17,O=C(CC1(O)C(=O)N(CCc2ccccc2)c2ccc(Br)cc21)c1ccc(F)cc1 (stereo not drawn),4% (active)
18,CCOC(=O)C1CCCN(C(=O)c2ccc(C)c(NC(=O)c3nsc4ccccc34)c2)C1 (stereo not drawn),123%
19,COc1ccc(-c2cc(C(F)(F)F)n3nc(C(=O)NCC45CC6CC(CC(C6)C4)C5)cc3n2)cc1,62%
20,COCCCNC(=O)C1CCN(c2ncnc3c2nc2n3CCCCC2)CC1,89%
21,COc1ccc(Cn2ccc3nc(C)c(C(=O)Nc4ccc(OC)cc4)cc3c2=O)cc1,85%
22,Nc1cc(=O)nc(SCC(=O)Nc2ccccc2)n1CCc1ccccc1,69%
23,Cc1sc(-n2cccc2)c(C(C)NC(=O)Nc2ccccc2Cl)c1C (stereo not drawn),77%
24,CN(C(=O)C1=CC(c2ccc3c(c2)OCO3)=NS(=O)(=O)N1C)c1ccccc1,89%

row,SMILES,survival
1,Cc1ccc(C(=O)Nc2nc(-c3nnn(-c4cccc(Cl)c4C)c3C)ns2)cc1C,136%
2,CCOC(=O)c1cc2c(=O)n3ccccc3nc2n(Cc2ccco2)c1=NC(=O)c1ccccc1OC,64%
3,COc1ccccc1-c1ncnn1-c1sc2c(c1C#N)CCCCC2,1% (active)
4,COc1ccccc1CNC(=O)CCS(=O)(=O)c1ccc2c(c1)CC(C)N2C(=O)C1CC1 (stereo not drawn),0% (active)
5,O=C(CSc1ncccn1)NCCC1=CCCCC1,112%
6,Cc1cc(NNC(=O)c2ccccc2)nc(NNC(=O)c2ccccc2)n1,103%
7,CC(C(=O)N(C(C)C)C(C)C)N1CCN(C)CC1 (stereo not drawn),93%
8,CCOc1ccc(C(=O)Nc2ccc(C(=O)OCc3cc(=O)n4c(C)csc4n3)cc2)cc1,85%
9,COc1ccccc1N(C)C(=O)Cn1c(=O)oc2cc(S(=O)(=O)N3CCCC3)ccc21,127%
10,CSc1ccc(CCNC(=O)c2ccc3c(c2)c(C)c(C)n3Cc2ccc(F)cc2)cc1,70%
11,COc1ccc(S(=O)(=O)N(C)Cc2nc(-c3cccc(C)c3)no2)cc1,74%
12,COc1ccc(NC(=O)CSc2nc3ccccc3nc2N2CCOCC2)c(OC)c1,65%
13,CCOCCCN(Cc1ccco1)C(=O)c1cc2c(s1)-c1c(C)cccc1OC2,12% (active)
14,CCn1cc(C(=O)N2CCN(c3cc(C)ccc3C)CC2)c(=O)c2cc(S(=O)(=O)N3CCOCC3)ccc21,81%
15,Cc1ccc(Cn2c(CNC(=O)CCc3ccccc3)nc3cccnc32)cc1,99%
16,CCCCCCSc1ncc(C#N)c(N)n1,119%
17,Cc1ccc(S(=O)(=O)c2nc(-c3ccccc3F)oc2N2CCCCC2)cc1,17% (active)
18,O=c1[nH]c2ccc(NCc3ccc(-c4ccc(Cl)cc4)o3)cc2[nH]1,111%
19,COc1cccc(C(=O)Nc2ccc(-n3nncc3-c3ccc(Br)cc3)cc2)c1OC,143%
20,Cn1nnc2c(N3CCN(c4ccccc4)CC3)ncnc21,88%
21,COc1nc(-c2ccc(C)cc2)ccc1-c1noc(-c2ccccc2Br)n1,2% (active)
